PubChem BioAssay AID463173 (ICCB-Longwood Screening Facility, Harvard Medical School, 2010)
About 1,700 (3.3%) of roughly 52,000 compounds were called active. The list comes from a sample in which actives are over-represented; it also holds similar structures and randomly drawn compounds. Values without a mark were called inactive. Cut-off read from the data, not from the text of the source: active = survival mostly below about 52% (no sharp cut-off); inactive = mostly above about 56%.

Each compound was assayed on Wild type (assay: S. aureus survival, RN4220 and DeltatarO strains – OD600, teichoic acid synthesis inhibitors, primary screen (AID 463173)). Conditions: S. aureus RN4220 wild type/DeltatarO growth, OD600, 18 h, active compounds read low, screened at 18.75 µg/mL (by protocol).
For `Cc1cccc(N2CCN(S(=O)(=O)c3ccc(F)c(C(=O)Nc4ccc(C(C)C)cc4)c3)CC2)c1C`, the survival was 75%. For `CCOC(=O)c1c(C)oc2c1cc(NS(=O)(=O)c1ccc(C)cc1)c1ccccc12`, the survival was 86%. `CCc1ccc(NC(=O)CN2C(=O)c3ccccc3Sc3ccc(C(=O)N4CCCC4)cc32)cc1` was tested, and the survival was 82%. In the case of `NC(=O)CSc1ncc2c(n1)-c1ccccc1N(Cc1ccccc1)S2(=O)=O`, the survival is reported as 69%. With `COc1ccc(N=Nc2c(N)n[nH]c2N)cc1` the survival was 2% (active). For `Cn1cc(S(=O)(=O)N2CCCC2)cc1C(=O)Nc1ccc(C(F)(F)F)cc1`, the survival was 109%. With `COc1cc2cc(CN(Cc3ccc4c(c3)OCO4)C(=O)NCc3ccccc3)c(=O)[nH]c2cc1OC` the survival was 117%. For `CN1CCN(C(c2ccccc2Cl)c2sc3nc(-c4ccco4)nn3c2O)CC1` (configuration not stated), the survival was 129%. `Cc1oc(-c2ccc(Cl)cc2)nc1CN1CCCC(C(=O)NCc2ccc(Cl)cc2)C1` (configuration not stated) showed a survival of 85%. Work on `Clc1ccc(CCNc2nc3ccccc3c3nc(-c4ccccc4)nn23)cc1` yielded a survival of 38%. `Cc1ccc(-c2nn(CC(=O)NC3CCCCC3)c3c2cnc2ccccc23)cc1` gave a survival of 75%. For `COc1ccc(-c2cc(C(=O)Oc3ccc(C)c(C)c3)c3ccccc3n2)cc1`, the survival was 30%. `CC1CCN(c2nc3ccccc3nc2C(F)(F)F)CC1` was tested, and the survival was 78%. For `COc1ccc(-c2cc(C(F)(F)F)nc(NCc3ccc(Cl)cc3)n2)cc1`, the survival was -3% (active). `Cc1ccc(C(=O)N2CCN(c3ccccc3)CC2)cc1` was tested, and the survival was 112%. In the case of `COC(=O)c1cccc2c1NC(c1cccnc1)C1CC=CC21` (configuration not stated), the survival is reported as 111%. With `CCOc1ccc(-n2c(SCC(=O)N3CCOCC3)nc3c([nH]c4ccccc43)c2=O)cc1` the survival was -3% (active). For `COc1ccc(CNC(=O)c2cnn(-c3ccc(F)cc3)c2-n2cccc2)cc1`, the survival was 113%. For `CCCCNc1nc2c(c(=O)n(Cc3ccccc3)c(=O)n2C)n1C`, the survival was 67%. In the case of `CC(C)c1ccc(-c2nnn(CC(N)=O)n2)cc1`, the survival is reported as 115%. Compound `Cc1ccc(C(=O)N2CC3(C)CC2CC(C)(C)C3)cc1` (configuration not stated) has a survival of 110%. In the case of `CCc1ccccc1NC(=O)c1cc(S(=O)(=O)NCCc2ccc(OC)c(OC)c2)ccc1F`, the survival is reported as 0% (active). `CCCn1c2ccccc2c2cnn(CC(=O)NCCc3ccc(OCC)c(OCC)c3)c(=O)c21` showed a survival of 76%. In the case of `CSc1nc(Nc2cccc(C)c2)c(C#N)c(-c2ccccc2)n1`, the survival is reported as 104%. For `Cc1ccccc1CNC(=O)c1ccc(Cn2c(SCc3ccccc3)nc3cccnc32)cc1`, the survival was -2% (active). `CCn1c(SCC(=O)OC2CCCCC2)nnc1-c1ccc(OC)cc1` was tested, and the survival was 113%. In the case of `O=C(c1cn(CCOc2ccc(Cl)cc2)c2ccccc12)C1CCCCC1`, the survival is reported as 9% (active). Work on `COc1ccc(Cl)cc1NC(=O)Cn1nnc(C(=O)NCc2ccc3c(c2)OCO3)c1N` yielded a survival of 81%. For `COc1ccc(-c2nc(S(=O)(=O)c3ccc(Cl)cc3)c(N3CCCCCC3)o2)cc1`, the survival was 64%. With `CCOC(=O)C1CCCN(C(=O)c2cc3c(Cl)nc4ccccc4c3s2)C1` (configuration not stated) the survival was 41%. `CCOC(=O)c1ccc(NC(=O)CSc2nc(-c3cccs3)cc(C(F)(F)F)c2C#N)cc1` showed a survival of 85%. `COc1cccc(-c2nnc(SCC(=O)N3CCc4ccccc43)o2)c1` gave a survival of 69%. `N#C/C(=C\c1ccc(F)cc1)c1nc(-c2ccc(-c3ccccc3)cc2)cs1` showed a survival of 74%. Compound `CCCCCOc1ccccc1CN1C(=O)C(=O)c2cc(C)ccc21` has a survival of 105%. For `CC(C)c1ccc(Cn2c(COc3ccccc3)nc3ccccc32)cc1`, the survival was -1% (active). With `CC(=O)N1CCC(N(Cc2ccc(C)o2)C(=O)Nc2ccc(C)cc2)CC1` the survival was 70%. `COc1cccc(OC)c1C(=O)Nc1ccc(-c2nc3ncccc3o2)cc1` gave a survival of 88%. With `CCCCNc1nc2c(c(=O)n(Cc3ccc(Cl)c(Cl)c3)c(=O)n2C)n1C` the survival was 1% (active). `CCN1CCN(c2cc(C)c3cc(NC(=O)c4cc(OC)c(OC)c(OC)c4)ccc3n2)CC1` gave a survival of 73%. `COc1ccc(NC(=O)c2ccc(NC(=O)CCS(=O)(=O)c3cccs3)cc2)cc1Cl` gave a survival of 81%. `CCOC(=O)c1cnc2c(C)c(Cl)ccc2c1Nc1ccc(N2CCOCC2)cc1` showed a survival of 60%. With `CCc1ccccc1NC(=O)Cn1cc(S(=O)(=O)N2CCCC2)c(S(=O)(=O)N2CCCC2)c1` the survival was 68%. In the case of `O=S1(=O)c2ccccc2N(Cc2ccccc2Cl)c2ccccc21`, the survival is reported as 80%. In the case of `Cc1cccc(C(=O)N2CCc3cc(CNC(=O)c4ccnn4C)ccc32)c1`, the survival is reported as 90%. With `Fc1ccc(CNc2nc(-c3ccc(Cl)cc3)cc(C(F)(F)F)n2)cc1` the survival was -5% (active). `O=C(CSc1n[nH]c(-c2ccc(F)cc2)n1)NCCc1ccccc1` showed a survival of 120%. For `COc1cccc(CNC(=O)c2ccc3oc(=O)n(Cc4ccccc4)c3c2)c1`, the survival was -3% (active). `COc1ccccc1-c1nn(CCC(=O)Nc2ccccc2)c2nc(C)cc(C)c12` gave a survival of 86%. With `Cc1cc(C)c2c(c1)NC(=O)C2(O)c1c[nH]c2ccccc12` (configuration not stated) the survival was 97%. In the case of `Cc1cccc(Oc2coc3cc(OCC(=O)NC4CCCCC4)ccc3c2=O)c1`, the survival is reported as 80%. Compound `COc1cccc(NC(=O)c2nnn(Cc3cccc(C(F)(F)F)c3)c2N)c1` has a survival of 87%. In the case of `O=S(=O)(c1cccc(Cl)c1)c1nnn2c1nc(NC1CCCC1)c1sccc12`, the survival is reported as 95%. Compound `CCc1nn(CC(=O)Nc2ccc(C)c(F)c2)c(=O)c2cc3cc(C)ccc3n12` has a survival of 109%. `COc1ccccc1CNS(=O)(=O)c1ccc(-c2cc(C(F)(F)F)on2)s1` gave a survival of 73%. `Cc1cccc(NC(=O)Cn2c(=O)sc3ccccc32)c1` showed a survival of 119%. `COc1ccccc1NC(=O)CSc1nncn2c1cc1sccc12` gave a survival of 96%. In the case of `COC(=O)c1c(NC(=O)CCCOc2ccc(C)cc2)sc2c1CCCC2`, the survival is reported as 3% (active). `COc1cccc(CNC(=O)C(NS(=O)(=O)c2cccs2)C(C)C)c1` (configuration not stated) was tested, and the survival was 94%. For `CN(C)CCn1c2c(c(SCC(=O)Nc3ccc(F)cc3F)nc1=O)CCC2`, the survival was 83%. Work on `CCCc1noc(-c2ccc(NCc3ccccc3OC)c([N+](=O)[O-])c2)n1` yielded a survival of 79%. With `FC(F)(F)Sc1ccc2noc(-c3ccccc3)c2c1` the survival was 115%. With `COc1cc(Cl)c(C)cc1NC(c1ccccc1)c1nnc(-c2ccccc2Cl)o1` (configuration not stated) the survival was 75%. `COc1cc2nc(Nc3cccc(F)c3)nc(N)c2cc1OC` gave a survival of 89%. For `CCn1cc(S(=O)(=O)c2cc(C)cc(C)c2)c(=O)c2cc(F)c(N3CCCC3)cc21`, the survival was 129%. Compound `CCCCN(CCCC)CCNC(=O)CN1C(=O)CSc2ccc(S(=O)(=O)N3CCCCC3)cc21` has a survival of 110%. In the case of `O=S(=O)(Cc1ccccc1)N1CCC(c2nc(-c3cccs3)no2)CC1`, the survival is reported as 110%. For `Cc1cccc2nc(Cn3c(=O)n(-c4ccc(Cl)cc4)c(=O)c4c5c(sc43)CCC5)cc(=O)n12`, the survival was 121%. With `CCc1ccccc1NC(=O)COC(=O)c1cn(CC)c2nc(C)ccc2c1=O` the survival was 83%. With `O=C(NCCc1csc(-c2cccc(F)c2)n1)c1ccco1` the survival was 69%. For `Nc1c(C(=O)c2ccc(F)cc2)sc(Nc2ccccc2F)c1S(=O)(=O)c1ccc(Br)cc1`, the survival was 74%. Compound `CC(C)(C)C(=O)NCCc1nc2ccccc2n1CCCCOc1ccccc1` has a survival of 79%. `CC(=O)NC1N=C(C)N(c2ccccc2)C1=O` (configuration not stated) showed a survival of 101%. Work on `COc1ccc(C)cc1NC(=O)C(NS(=O)(=O)c1cccc2nsnc12)c1ccccc1` (configuration not stated) yielded a survival of 64%. Work on `Cc1ccc(C)c(N2CCN(C(=O)c3ccc(NC(=O)c4nsc5ccccc45)cc3)CC2)c1` yielded a survival of 63%. `COc1ccc(CN(C(=O)c2cc(=O)c3ccccc3o2)C2CCS(=O)(=O)C2)cc1OC` (configuration not stated) was tested, and the survival was 118%. `O=C(COc1ccc(Cl)cc1)Nc1nnc(S(=O)(=O)N2CCc3ccccc32)s1` was tested, and the survival was 12% (active). In the case of `COc1ccc(C)cc1NC(=O)N1CCN(c2cc(-c3noc(C)n3)ccc2C)CC1`, the survival is reported as 85%. Compound `COc1cc(-c2nc(SCC(=O)Nc3ccc(C)cc3)c(-c3ccc(F)cc3)[nH]2)cc(OC)c1OC` has a survival of 106%. In the case of `CCOCN(C(=O)Cn1c(CC(C)C)nc2ccccc21)c1c(C)cccc1CC`, the survival is reported as 5% (active). Compound `CCOc1ccc(CNC(=O)C2CCN(Cc3cc4ccccc4n3Cc3ccccc3C)CC2)cc1` has a survival of 60%. `Cc1ccc(NC(=O)Nc2nc3c(s2)CCCCCC3)cc1C` showed a survival of 69%. `COc1cc(NC(=O)CSc2nc3ccccc3nc2Cc2ccccc2OC)cc(OC)c1` was tested, and the survival was 66%. With `CCCc1cc(=O)oc2cc(C)c3c(-c4ccccc4)coc3c12` the survival was 66%. `Cc1cccc(C(=O)Nc2ccccc2OCc2cc(=O)n3cc(C)ccc3n2)c1` showed a survival of 47%. For `COc1cc(C2C(=O)N(C3CCCCC3)CC(=O)N2CCc2ccccc2)ccc1OC(C)C` (configuration not stated), the survival was 89%. `CCCCN(C)C(=O)C1CCC(Cn2c(=O)[nH]c3ccsc3c2=O)CC1` (configuration not stated) was tested, and the survival was -2% (active). `CCOC(=O)CSc1nc2cc3c(cc2c(=O)n1CCCCCC(=O)NCc1ccc2c(c1)OCO2)OCO3` gave a survival of 81%. In the case of `COc1ccccc1OCc1nc(-c2cccc(C)c2)no1`, the survival is reported as 0% (active). For `CCCCCNC(=O)c1ccc2c(c1)nc(C)n2-c1cccc(C)c1`, the survival was -2% (active). With `N#Cc1cc[n+](CC(=O)c2cccs2)cc1` the survival was 102%. In the case of `O=S(=O)(c1ccc2nc(N3CCN(c4ccccc4)CC3)ccc2c1)N1CCCCC1`, the survival is reported as 1% (active). With `Cc1ccc(C(=O)c2c(N)c(C(=O)Nc3ccccc3Cl)c3ccccn23)cc1` the survival was 96%.
